Measured values: PubChem BioAssay AID1159580 (chemical genetic matrix, 2015)
Screen size: about 5,500 compounds; about 2,000 (36%) were called active. Not shown: some 18% with an inconclusive outcome. No stated cut-off is given here; in the data, active means normalized growth mostly below about 0.91 (no sharp cut-off); inconclusive means no clear call, values can overlap the other calls; inactive means mostly above about 0.92. The list shows a part of the results.

Assay: chemical genetic growth profiling, strain panel (AID 1159580);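 further: tested at 20 µM; growth read once vehicle control cultures reached saturation at 30 °C; 1 = growth at the plate median or of vehicle wells; lower values mean less growth of the strain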
Details: S. cerevisiae deletion strains, growth OD

Measured: normalized growth

OCc1cc(C(O)CNCCCCCCOCCCCc2ccccc2)ccc1O (centres undefined)
inactive: locus YAL040C, strain CLN3, hits give low values 1.07 | locus YCL061C, strain MRC1 (second series), hits give low values 1.01 | locus YDR150W, strain NUM1, hits give low values 1.01 | locus YDR363W, strain ESC2, hits give low values 0.995 | locus YER002W, strain NOP16, hits give low values 1.02 | locus YMR263W, strain SAP30, hits give low values 1.01 | locus YMR307W, strain GAS1, hits give low values 0.992 | locus YNL175C, strain NOP13, hits give low values 1.01 | locus YNL197C, strain WHI3, hits give low values 1.01 | locus YNL224C, strain SQS1, hits give low values 1.01 | locus YOR083W, strain WHI5 (second series), hits give low values 1.01 | locus YPL055C, strain LGE1, hits give low values 0.983 | locus YPL241C, strain CIN2, hits give low values 0.997

N/C(Cn1ccc(C(F)(F)F)n1)=N/OS(=O)(=O)c1cccc(Cl)c1Cl
inactive: locus YAR019C, strain CDC15, hits give low values 0.979 | locus YBL105C, strain PKC1, hits give low values 0.989 | locus YBR135W, strain CKS1, hits give low values 0.977 | locus YBR136W, strain MEC1, hits give low values 0.985 | locus YBR160W, strain CDC28, hits give low values 0.972 | locus YDL017W, strain CDC7, hits give low values 0.994 | locus YDL028C, strain MPS1, hits give low values 0.985 | locus YDL101C, strain DUN1, hits give low values 0.989 | locus YDL108W, strain KIN28, hits give low values 0.98 | locus YDL132W, strain cdc53, hits give low values 0.983 | locus YDL214C, strain PRR2, hits give low values 1.01 | locus YDR052C, strain DBF4, hits give low values 0.986 | locus YDR054C, strain cdc34, hits give low values 0.975 | locus YDR226W, strain ADK1, hits give low values 0.987 | locus YDR477W, strain SNF1, hits give low values 0.993 | locus YER123W, strain YCK3, hits give low values 0.989 | locus YER133W, strain GLC7, hits give low values 0.995 | locus YFL009W, strain cdc4, hits give low values 0.988 | locus YFL029C, strain CAK1, hits give low values 0.979 | locus YFR003C, strain YPI1, hits give low values 0.985 | locus YFR019W, strain FAB1, hits give low values 1 | locus YFR028C, strain CDC14, hits give low values 0.98 | locus YGR040W, strain KSS1, hits give low values 0.983 | locus YGR052W, strain FMP48, hits give low values 1.09 | locus YGR092W, strain DBF2, hits give low values 0.974 | locus YHR030C, strain SLT2, hits give low values 1.07 | locus YHR079C, strain IRE1, hits give low values 1.05 | locus YHR082C, strain KSP1, hits give low values 1.11 | locus YHR205W, strain SCH9, hits give low values 1.02 | locus YIL147C, strain SLN1, hits give low values 0.987 | locus YJL095W, strain BCK1, hits give low values 1.08 | locus YJL128C, strain PBS2, hits give low values 0.988 | locus YJL157C, strain FAR1, hits give low values 1 | locus YJR016C, strain ILV3, hits give low values 0.989 | locus YJR066W, strain TOR1 (second series), hits give low values 0.982 | locus YJR066W, strain TOR1, hits give low values 1.12 | locus YKL048C, strain ELM1, hits give low values 0.984 | locus YKL067W, strain YNK1, hits give low values 0.994 | locus YKL101W, strain HSL1, hits give low values 1.01 | locus YKL193C, strain SDS22, hits give low values 0.983 | locus YKL203C, strain TOR2, hits give low values 1.06 | locus YLR113W, strain HOG1, hits give low values 1.04 | locus YLR133W, strain CKI1, hits give low values 1.01 | locus YLR403W, strain SFP1, hits give low values 0.992 | locus YML070W, strain DAK1, hits give low values 1 | locus YMR001C, strain CDC5, hits give low values 0.983 | locus YMR205C, strain PFK2 (second series), hits give low values 1 | locus YMR277W, strain FCP1, hits give low values 0.991 | locus YNL006W, strain LST8, hits give low values 0.99 | locus YNL020C, strain ARK1, hits give low values 1.01 | locus YNL161W, strain CBK1, hits give low values 0.981 | locus YNL183C, strain NPR1, hits give low values 1.06 | locus YNL207W, strain RIO2, hits give low values 0.977 | locus YNL222W, strain SSU72, hits give low values 0.977 | locus YNL307C, strain MCK1 (second series), hits give low values 0.997 | locus YOL078W, strain AVO1, hits give low values 0.986 | locus YOL136C, strain PFK27, hits give low values 1.02 | locus YOR061W, strain CKA2, hits give low values 1.01 | locus YOR119C, strain RIO1, hits give low values 1.04 | locus YOR231W, strain MKK1, hits give low values 1.01 | locus YOR329C, strain SCD5, hits give low values 0.992 | locus YPL031C, strain PHO85, hits give low values 0.998 | locus YPL153C, strain RAD53, hits give low values 0.987 | locus YPL204W, strain HRR25, hits give low values 0.989 | locus YPL209C, strain IPL1, hits give low values 0.978 | locus YPL256C, strain CLN2, hits give low values 1.03 | locus YPR025C, strain CCL1, hits give low values 0.978 | locus YPR106W, strain ISR1, hits give low values 0.992 | locus YPR111W, strain DBF20, hits give low values 0.976 | strain NNK1, hits give low values 0.998 | strain TSCII, hits give low values 0.986
